± gives the standard deviation of the averaged measurements.

Test in all cases: phage ELISA signal ratio (GST-PRM binding over GST background); higher = stronger binding of peptide-phage to the PRM
Background: In an ELISA, binding on a coated surface is turned into a signal by an enzyme label.

The target of assay [1] is T1, ARID4A 568-634 Tudor-knot (domain begin residue: 568, domain end residue: 634), P29374.
T1 chain: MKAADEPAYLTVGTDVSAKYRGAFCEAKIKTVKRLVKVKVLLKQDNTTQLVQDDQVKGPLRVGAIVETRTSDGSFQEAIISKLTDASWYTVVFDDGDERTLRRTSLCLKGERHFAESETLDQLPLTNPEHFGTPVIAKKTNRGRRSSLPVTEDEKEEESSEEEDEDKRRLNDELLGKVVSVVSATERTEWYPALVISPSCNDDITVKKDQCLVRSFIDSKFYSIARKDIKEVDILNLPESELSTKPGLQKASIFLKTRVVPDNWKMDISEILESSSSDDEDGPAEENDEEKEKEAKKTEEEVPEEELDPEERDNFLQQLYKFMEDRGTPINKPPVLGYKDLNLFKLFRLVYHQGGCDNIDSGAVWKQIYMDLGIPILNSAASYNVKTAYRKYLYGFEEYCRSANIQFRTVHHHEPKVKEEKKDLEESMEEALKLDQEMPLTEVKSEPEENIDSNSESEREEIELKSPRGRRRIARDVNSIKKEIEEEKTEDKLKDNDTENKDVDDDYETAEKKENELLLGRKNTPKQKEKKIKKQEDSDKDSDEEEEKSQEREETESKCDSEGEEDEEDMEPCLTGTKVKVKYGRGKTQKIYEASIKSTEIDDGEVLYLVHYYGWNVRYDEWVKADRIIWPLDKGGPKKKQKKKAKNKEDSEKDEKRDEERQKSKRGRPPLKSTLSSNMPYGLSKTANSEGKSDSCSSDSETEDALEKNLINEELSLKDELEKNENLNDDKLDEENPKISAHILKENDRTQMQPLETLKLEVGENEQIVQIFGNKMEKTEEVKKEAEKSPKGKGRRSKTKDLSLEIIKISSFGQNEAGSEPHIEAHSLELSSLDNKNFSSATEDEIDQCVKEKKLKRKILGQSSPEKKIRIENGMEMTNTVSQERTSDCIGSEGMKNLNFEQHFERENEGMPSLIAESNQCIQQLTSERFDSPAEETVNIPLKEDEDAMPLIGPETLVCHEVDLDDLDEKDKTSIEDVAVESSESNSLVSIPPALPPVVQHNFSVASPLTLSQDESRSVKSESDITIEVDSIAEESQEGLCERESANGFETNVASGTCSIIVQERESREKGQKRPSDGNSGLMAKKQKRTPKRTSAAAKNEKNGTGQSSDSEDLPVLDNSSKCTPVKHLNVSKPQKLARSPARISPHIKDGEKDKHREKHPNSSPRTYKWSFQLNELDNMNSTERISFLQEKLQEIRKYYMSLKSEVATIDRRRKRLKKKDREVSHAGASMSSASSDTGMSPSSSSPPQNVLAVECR
The protocol: (§1)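 Phage-displayed random hexadecapeptides (Cys-free, flanked by invariant Gly linkers, fused to the M13 P8 major coat protein) were selected over 5 rounds against GST-fused human PRM domains. Individual clones from rounds 4-5 were tested by phage ELISA, and positive clones binding the target but not GST were sequenced. Values are the ELISA signal ratio of target over background (GST); the background signal is given separately.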

Assay [2] addresses KMT2C 1055-1137 PHD (domain begin residue: 1055, domain end residue: 1137). The protocol: as §1
Assay [3] concerns the target KMT2C 995-1055 PHD (domain begin residue: 995, domain end residue: 1055). How it is done:
as §1

The target in assay [4] is SETD1A 2-220 RRM_1 (domain begin residue: 2, domain end residue: 220), O15047. The protocol:
as §1

Assay [5] concerns the target T2, TDRD1 261-449 TUDOR (domain begin residue: 261, domain end residue: 449), Q9BXT4.
T2 chain: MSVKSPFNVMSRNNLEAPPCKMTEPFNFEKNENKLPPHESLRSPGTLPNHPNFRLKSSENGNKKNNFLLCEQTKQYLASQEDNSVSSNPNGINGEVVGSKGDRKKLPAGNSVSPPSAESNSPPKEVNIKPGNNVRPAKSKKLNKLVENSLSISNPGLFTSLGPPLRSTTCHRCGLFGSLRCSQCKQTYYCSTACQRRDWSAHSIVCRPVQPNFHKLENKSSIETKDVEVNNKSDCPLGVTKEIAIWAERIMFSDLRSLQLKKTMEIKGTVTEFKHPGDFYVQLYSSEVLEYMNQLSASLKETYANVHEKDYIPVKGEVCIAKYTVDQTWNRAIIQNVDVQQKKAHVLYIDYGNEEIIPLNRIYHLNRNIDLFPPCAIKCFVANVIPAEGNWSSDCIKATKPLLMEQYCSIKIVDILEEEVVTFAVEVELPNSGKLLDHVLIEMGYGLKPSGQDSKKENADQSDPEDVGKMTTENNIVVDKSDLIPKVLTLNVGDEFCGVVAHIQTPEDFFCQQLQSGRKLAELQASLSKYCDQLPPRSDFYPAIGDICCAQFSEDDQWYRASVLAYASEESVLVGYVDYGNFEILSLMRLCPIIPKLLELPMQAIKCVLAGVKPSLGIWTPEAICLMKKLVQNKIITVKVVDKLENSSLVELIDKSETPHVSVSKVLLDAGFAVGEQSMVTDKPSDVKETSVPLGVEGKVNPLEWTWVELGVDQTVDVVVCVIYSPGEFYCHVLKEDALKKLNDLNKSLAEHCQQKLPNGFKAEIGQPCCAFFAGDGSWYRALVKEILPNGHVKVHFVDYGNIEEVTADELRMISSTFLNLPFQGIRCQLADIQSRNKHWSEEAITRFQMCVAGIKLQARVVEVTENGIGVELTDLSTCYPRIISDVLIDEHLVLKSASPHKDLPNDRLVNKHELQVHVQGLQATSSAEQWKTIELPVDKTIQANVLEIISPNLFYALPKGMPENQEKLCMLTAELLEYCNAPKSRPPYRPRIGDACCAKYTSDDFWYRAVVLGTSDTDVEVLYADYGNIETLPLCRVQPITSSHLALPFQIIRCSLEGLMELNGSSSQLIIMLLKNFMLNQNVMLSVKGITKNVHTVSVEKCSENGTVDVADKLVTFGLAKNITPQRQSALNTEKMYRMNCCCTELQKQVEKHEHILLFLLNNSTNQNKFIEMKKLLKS
The protocol: as §1

The target in assay [6] is T3, TDRKH 290-430 TUDOR+SNase (domain begin residue: 290, domain end residue: 430), Q9Y2W6.
T3 chain: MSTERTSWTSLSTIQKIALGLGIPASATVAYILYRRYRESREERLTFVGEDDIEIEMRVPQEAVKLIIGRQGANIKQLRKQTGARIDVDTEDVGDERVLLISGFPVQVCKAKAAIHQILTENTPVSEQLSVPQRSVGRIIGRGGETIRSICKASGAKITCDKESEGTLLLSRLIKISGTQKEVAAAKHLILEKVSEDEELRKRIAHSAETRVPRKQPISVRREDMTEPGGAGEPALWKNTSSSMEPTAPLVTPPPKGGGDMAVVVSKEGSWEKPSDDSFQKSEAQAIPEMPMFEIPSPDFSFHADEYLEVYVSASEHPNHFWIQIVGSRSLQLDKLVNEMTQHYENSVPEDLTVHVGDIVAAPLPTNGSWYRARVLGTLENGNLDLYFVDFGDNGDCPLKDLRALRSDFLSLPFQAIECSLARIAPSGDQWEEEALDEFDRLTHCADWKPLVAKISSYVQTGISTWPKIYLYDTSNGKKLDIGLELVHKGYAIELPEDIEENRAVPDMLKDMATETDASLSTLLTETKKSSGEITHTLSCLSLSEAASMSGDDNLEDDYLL
How it is done: as §1

The target in assay [7] is T4, CAPN2 513-700 EF-hand_8 (domain begin residue: 513, domain end residue: 700), P17655.
T4 chain: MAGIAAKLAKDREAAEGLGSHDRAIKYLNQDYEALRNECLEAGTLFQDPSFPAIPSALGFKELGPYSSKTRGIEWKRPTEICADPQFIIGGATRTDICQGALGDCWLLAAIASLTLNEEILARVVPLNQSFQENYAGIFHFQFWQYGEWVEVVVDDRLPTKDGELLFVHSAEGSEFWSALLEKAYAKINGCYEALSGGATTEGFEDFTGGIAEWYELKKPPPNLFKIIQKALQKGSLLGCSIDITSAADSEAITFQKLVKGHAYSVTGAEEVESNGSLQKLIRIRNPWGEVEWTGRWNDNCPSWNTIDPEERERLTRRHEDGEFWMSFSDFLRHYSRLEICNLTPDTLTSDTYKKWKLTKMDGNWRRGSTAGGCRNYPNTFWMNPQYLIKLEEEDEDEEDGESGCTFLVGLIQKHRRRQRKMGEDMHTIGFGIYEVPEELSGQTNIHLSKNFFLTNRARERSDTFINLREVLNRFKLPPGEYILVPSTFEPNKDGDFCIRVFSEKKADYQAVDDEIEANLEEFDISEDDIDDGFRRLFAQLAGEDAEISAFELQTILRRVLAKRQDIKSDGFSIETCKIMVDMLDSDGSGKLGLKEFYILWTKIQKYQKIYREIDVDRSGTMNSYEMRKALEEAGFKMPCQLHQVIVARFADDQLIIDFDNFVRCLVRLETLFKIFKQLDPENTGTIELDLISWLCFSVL
How it is done: as §1

Chain of SETD1A 2-220 RRM_1 (domain begin residue: 2, domain end residue: 220), O15047 (O15047 whole entry): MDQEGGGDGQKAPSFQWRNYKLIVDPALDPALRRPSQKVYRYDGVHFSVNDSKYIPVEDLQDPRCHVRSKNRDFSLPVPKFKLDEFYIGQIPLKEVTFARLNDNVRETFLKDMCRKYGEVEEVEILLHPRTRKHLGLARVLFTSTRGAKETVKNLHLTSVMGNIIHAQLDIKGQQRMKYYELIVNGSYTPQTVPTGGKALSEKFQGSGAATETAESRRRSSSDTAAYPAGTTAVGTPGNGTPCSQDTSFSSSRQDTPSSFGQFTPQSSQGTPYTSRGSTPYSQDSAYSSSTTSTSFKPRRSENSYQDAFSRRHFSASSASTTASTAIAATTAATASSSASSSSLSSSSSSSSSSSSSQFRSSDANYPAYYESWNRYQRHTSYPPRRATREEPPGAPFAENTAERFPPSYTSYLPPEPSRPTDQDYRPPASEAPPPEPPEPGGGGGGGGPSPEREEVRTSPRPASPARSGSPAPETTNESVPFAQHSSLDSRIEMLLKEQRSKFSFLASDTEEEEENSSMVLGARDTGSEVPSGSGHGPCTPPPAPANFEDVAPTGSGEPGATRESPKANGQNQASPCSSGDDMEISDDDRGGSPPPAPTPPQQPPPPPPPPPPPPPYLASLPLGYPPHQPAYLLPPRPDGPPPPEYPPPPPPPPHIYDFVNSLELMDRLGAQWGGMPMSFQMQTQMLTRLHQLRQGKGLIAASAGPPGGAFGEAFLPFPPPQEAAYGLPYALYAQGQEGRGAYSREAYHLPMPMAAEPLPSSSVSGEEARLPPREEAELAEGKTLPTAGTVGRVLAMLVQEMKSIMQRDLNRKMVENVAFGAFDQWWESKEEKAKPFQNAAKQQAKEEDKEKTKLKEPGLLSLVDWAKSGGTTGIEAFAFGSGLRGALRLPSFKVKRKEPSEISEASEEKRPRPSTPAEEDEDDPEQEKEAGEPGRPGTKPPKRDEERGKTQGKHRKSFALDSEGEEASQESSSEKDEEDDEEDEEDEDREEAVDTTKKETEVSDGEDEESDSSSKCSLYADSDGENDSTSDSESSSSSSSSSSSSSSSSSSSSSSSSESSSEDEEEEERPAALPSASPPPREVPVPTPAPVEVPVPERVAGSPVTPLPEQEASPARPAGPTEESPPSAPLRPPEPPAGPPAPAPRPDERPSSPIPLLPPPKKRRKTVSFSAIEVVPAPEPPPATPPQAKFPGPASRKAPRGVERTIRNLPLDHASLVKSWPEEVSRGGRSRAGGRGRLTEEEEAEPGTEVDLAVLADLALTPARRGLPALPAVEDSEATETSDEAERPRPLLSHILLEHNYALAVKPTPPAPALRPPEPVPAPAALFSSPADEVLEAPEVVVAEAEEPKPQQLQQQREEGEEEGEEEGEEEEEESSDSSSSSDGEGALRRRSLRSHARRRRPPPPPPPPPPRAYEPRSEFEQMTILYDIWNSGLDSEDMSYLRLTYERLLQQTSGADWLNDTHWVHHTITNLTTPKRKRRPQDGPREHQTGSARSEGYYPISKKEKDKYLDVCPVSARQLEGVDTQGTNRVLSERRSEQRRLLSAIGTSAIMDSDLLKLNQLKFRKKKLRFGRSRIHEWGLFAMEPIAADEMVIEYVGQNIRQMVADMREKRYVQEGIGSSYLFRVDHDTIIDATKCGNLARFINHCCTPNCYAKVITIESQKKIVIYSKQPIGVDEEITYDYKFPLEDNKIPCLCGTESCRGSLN

Turning to DWWDMWAQGDILEIHS, in assay [1], the “phage ELISA signal ratio” value is 11.5.
For the molecule STDIWDMWREWNEIDM, the “phage ELISA signal ratio” value in assay [1] is 9.5 ± 0.67; in assay [2], 6.74; in assay [3], 5.38; in assay [4], 12; in assay [5], 9.16; in assay [6], 6.85.
Turning to VTVPPWLMEMIMELMQ, in assay [7], the “phage ELISA signal ratio” value came out at 5.99.

These data come from the supplement of paper PMC7724964.
